Reference: PubChem BioAssay AID492952 (Southern Research Specialized Biocontainment Screening …, 2010)
Among all 2,300 compounds or so, about 1,500 (65%) were called active. The rule behind the calls is not given here. So high a share suggests a set chosen from earlier hits. Some of the results follow. Measured potencies and affinities stand elsewhere.

Assay: replicating M. tuberculosis growth inhibition, dose response, non-replicating M. tuberculosis project, H37Rv (AID 492952);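 note: Mycobacterium tuberculosis grown in culture; growth inhibition read after a week of incubation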
Settings: series mostly up to 50 µM

Row | Compound | outcome
1 | COC(=O)c1ccccc1NC(=O)C1CC(c2ccc(F)cc2)=NO1 (stereo not drawn) | inactive
2 | CC(=O)CCC1CC(c2ccc(Cl)cc2)=NO1 (stereo not drawn) | inactive
3 | CC(C)(C)c1ccc(OCCC(=O)OCC(=O)NC2CCCCC2)cc1 | inactive
4 | COc1ccc(OCCC(=O)OCC(=O)Nc2ccc(Br)cc2)cc1 | inactive
5 | O=C(COc1ccc([N+](=O)[O-])cc1)NNC(=O)c1cccs1 | inactive
6 | CC/C(=C\c1oc2cc3ccccc3cc2[n+]1CC)Nc1ccccc1 | inactive
7 | CCc1nnc(NC(=O)CN2CCN(c3ccccc3F)CC2)s1 | inactive
8 | Brc1ccc(OCCCCN2CCCCC2)cc1 | inactive
9 | CCOC(=O)c1c(-c2ccc(C)o2)csc1NC(=O)CN1CCCCC1 | inactive
10 | COc1ccc2cc(C(=O)NCc3ccccc3)c(=O)oc2c1 | inactive
11 | NC(=O)N/N=C/c1ccccc1OC(=O)c1cc2ccccc2oc1=O | inactive
12 | COCCNC(=O)c1cc2cc(Cl)cc(Cl)c2oc1=O | inactive
13 | COc1cccc2cc(C(=O)c3ccc([N+](=O)[O-])cc3)oc12 | inactive
14 | CC(C)[C@H](NC(=O)c1ccc(Br)cc1)C(=O)NC1CCCCC1 | inactive
15 | Oc1ccc(Cl)cc1CNCc1ccc(F)cc1 | inactive
16 | O=C(N/N=C/c1coc2ccccc2c1=O)c1ccc(Cl)cc1 | inactive
17 | C=CCn1c(=O)c(C(=O)Nc2cccnc2)c(O)c2ccccc21 | inactive
18 | O=C(N/N=C/c1cccc(F)c1)c1c(O)c2ccccc2[nH]c1=O | inactive
19 | O=C1CC(N2CCSCC2)C(=O)N1CCc1ccccc1 (stereo not drawn) | inactive
20 | Cc1cc2ccccc2n1CCNC(=O)C(C)(C)C | inactive
21 | O=C(COc1ccc(Cl)cc1)Nc1ccc2[nH]ncc2c1 | inactive
22 | CC1CCN(CCOCCSc2ccc(Cl)cc2)CC1 | inactive
23 | CCCCCCNC(=O)c1ccc(Br)o1 | inactive
24 | C=CCNc1nc(C(=O)OCC(=O)c2cccc(Br)c2)cs1 | inactive
25 | CCOc1ccc(OCc2ccc(C(=O)N/N=C(\C)c3ccccn3)cc2)cc1 | inactive
26 | COc1ccc(C(=O)Nc2ccccc2C(=O)N/N=C/c2ccco2)cc1 | inactive

Row | Compound | outcome
27 | CC(=O)NCCOC(=O)Nc1sc(=S)n(C)c1C | inactive
28 | C/C(=N\Nc1ccc(Cl)cc1)c1ccccn1 | inactive
29 | Cc1cc(O)c(-c2cc(O)c(C)cc2O)cc1O | inactive
30 | O=C(COC(=O)c1ccccn1)Nc1cccc(Cl)c1Cl | inactive
31 | COC(=O)c1ccc(COC(=O)CCS(=O)(=O)c2ccc(C)cc2)cc1 | inactive
32 | CC(C)(C)C(=O)COc1ccccc1[N+](=O)[O-] | inactive
33 | COCCn1c(C)cc(C(=O)COC(=O)c2ccc(Br)o2)c1C | inactive
34 | C=CC[n+]1ccn(-c2nc3ccccc3nc2[N-]S(=O)(=O)c2cccs2)c1 | inactive
35 | CCCCSc1nnc(-c2cc(Br)ccc2N)c(=O)[nH]1 | inactive
36 | C/C(=N\NC(=O)c1cccs1)c1ccc2c(c1)OCO2 | inactive
37 | CC(Cc1cccs1)NC(=O)c1cccc(Cl)c1 (stereo not drawn) | inactive
38 | Cc1ccc(C(=O)CCNc2ccc(Br)cc2)o1 | inactive
39 | Cc1ccc(NC(CC(=O)c2ccccc2)C(=O)O)cc1Cl (stereo not drawn) | inactive
40 | Cc1ccc(C(=O)CCNc2ccc(F)c(Cl)c2)o1 | inactive
41 | COc1cc(C(=O)CCN2CCC(c3ccccc3)C2)cc(OC)c1OC (stereo not drawn) | inactive
42 | CC(C)COc1ccc(C(=O)CCN2CCCCC2)cc1 | inactive
43 | CC(C)Oc1ccc(C(=O)CCN2CCCCC2)cc1 | inactive
44 | CCCCc1ccc(NS(=O)(=O)c2c(C)n(C)c(=O)n(C)c2=O)cc1 | inactive
45 | C=C(C)C1CC=C(C)/C(=N/NC(=O)CNc2ccc(OCC)cc2)C1 (stereo not drawn) | inactive
46 | CC1N(C)c2cccc3cccc(c23)N1C | inactive
47 | CCCCCCCCCCn1ccc(=N)cc1 | inactive
48 | CCc1ccc(OCCCC(=O)NCc2ccco2)cc1 | inactive
49 | Nc1ccc2c(c1)oc1ccccc12 | inactive
50 | CCOC(=O)c1cn(Cc2cccc(Cl)c2)nn1 | inactive
51 | COc1cc(/C=N/Nc2ccc(Cl)c(C(=O)O)c2)ccc1OC(=O)c1ccco1 | inactive
52 | COc1cc(/C=C2\C(=O)N(c3ccc(S(N)(=O)=O)cc3)N=C2C)ccc1OC(=O)c1ccco1 | inactive

Row | Compound | outcome
53 | O=C(COc1ccccc1)NNc1nc2ccccc2s1 | inactive
54 | CC/C(=C\C=C\[C@@H]1C=C[C@@H]2CCC[C@H]2[C@@H]1C(=O)c1ccc[nH]1)[C@@H]1O[C@@H]([C@@H](C)C(=O)O)CC[C@@H]1C | inactive
55 | Cc1cccc(NCc2ccc([N+](=O)[O-])s2)c1 | inactive
56 | CCCc1nnc(-c2ccc(OC)cc2)o1 | inactive
57 | CCc1cc(C=NC2CCCCC2)c(O)s1 | inactive
58 | CCc1ccc(C(=O)NC2CCCCC2)s1 | inactive
59 | CC(=O)c1c(O)cc(=O)n(-c2ccccc2)c1-c1ccc(C)cc1 | inactive
60 | CCOC(=O)c1c(NC(=O)COC(=O)c2ccccn2)sc2c1CCC2 | inactive
61 | O=C(Oc1cccc([N+](=O)[O-])c1)c1ccc2c(=O)n3c(nc2c1)CCC3 | inactive
62 | Cc1ccc2c(CC(=O)OCC(=O)Nc3ccc(Cl)cn3)coc2c1 | inactive
63 | O=C(Nc1ccccc1N1CCCC1)c1cccc(F)c1 | inactive
64 | Cc1ccc(NC(=O)CN(C)C2CCCCC2)cc1Br | inactive
65 | Cc1noc(C)c1COc1ccc(C(=O)Nc2ccccn2)cc1 | inactive
66 | O=C(Nc1ncccn1)c1ccc([N+](=O)[O-])o1 | inactive
67 | O=C(Nc1ncccc1O)c1ccc(Oc2ccccc2)cc1 | inactive
68 | O=C(Nc1cccnc1)c1ccc(-c2ccc(Cl)cc2)o1 | inactive
69 | CCOC(=O)c1ccc(N=C2SC(C(=O)Nc3ccc(C(=O)O)cc3)CC(=O)N2Cc2cccs2)cc1 (stereo not drawn) | inactive
70 | COC(=O)C1=C(C(=O)OC)C(c2cc(Cl)ccc2O)c2sc(=O)[nH]c2S1 (stereo not drawn) | inactive
71 | Cc1ccc(SCCC(=O)OCC(=O)NCC2CCCCC2)cc1 | inactive
72 | COc1ccccc1NC(=O)CCN1CCN(c2ccc(Cl)cc2)CC1 | inactive
73 | CC(/C=C/c1ccco1)=N/NC(=O)c1ccc(C)nc1 | inactive
74 | CC(/C=C/c1ccc2c(c1)OCO2)=N/NC(=O)C1COc2ccccc2O1 (stereo not drawn) | inactive
75 | O=C(N/N=C/c1ccc[nH]1)c1ccc(Cl)cc1 | inactive
76 | O=C(N/N=C/c1ccc[nH]1)c1cccnc1 | inactive
77 | Cn1cccc1/C=N/NC(=O)c1ccco1 | inactive
78 | O=C(N/N=C/c1ccc(Br)s1)c1cccnc1 | inactive
